The structures appear in SMILES notation. Among all 330,000 compounds or so, about 520 (0.16%) were called active.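 The calls were made as follows: active = inhibition of at least 50% in every replicate; inconclusive = best replicate reaches 50% inhibition but some replicates fall short; inactive = the rest.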 For the sample, actives were picked, then their nearest neighbours and some compounds at random.

In the assay the target is Histone acetyltransferase RTT109 (Candida albicans (strain SC5314 / ATCC MYA-2876)) (UniProt Q5AAJ8). Briefly: inhibitors of C. albicans Rtt109/Vps75 HAT, primary screen, biochemical, ThioGlo CoA-SH fluorescence, plate reader (AID 540336). The settings on record: purified Rtt109/Vps75, ThioGlo CoA-SH fluorescence, 4 h; at 34.9 µM; stronger effect = higher value.
Sequence of Histone acetyltransferase RTT109 (Candida albicans (strain SC5314 / ATCC MYA-2876)) (Q5AAJ8 whole entry, looked up): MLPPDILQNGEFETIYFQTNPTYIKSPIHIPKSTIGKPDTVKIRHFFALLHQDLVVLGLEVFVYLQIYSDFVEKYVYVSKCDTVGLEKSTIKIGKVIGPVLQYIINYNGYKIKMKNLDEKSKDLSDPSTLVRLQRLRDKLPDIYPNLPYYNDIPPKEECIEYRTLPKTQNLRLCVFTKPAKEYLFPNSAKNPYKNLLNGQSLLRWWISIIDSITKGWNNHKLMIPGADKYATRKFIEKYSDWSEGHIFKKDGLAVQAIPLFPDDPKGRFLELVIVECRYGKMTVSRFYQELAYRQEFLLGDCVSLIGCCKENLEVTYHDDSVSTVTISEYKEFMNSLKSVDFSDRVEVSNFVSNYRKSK
On to `NC(=S)NN=C1CCCC(C(F)(F)F)C1` (configuration not stated), for which the inhibition is 6.12% (inactive).
Regarding `COC(=O)c1c(C)oc2ccc(N(C(=O)Oc3ccccc3)S(=O)(=O)c3ccccc3)cc12`, the inhibition is 0.88% (inactive).
As for `CC(=O)Nc1cccc(-c2csc(Nc3cccc(C)n3)n2)c1`, the figure is 65% (active).
`Cc1nn(-c2ncccn2)c2c1C(=O)CC(C)(C)C2Br` (configuration not stated): the inhibition was 8.81% (inactive).
On to `CCOc1cc2ccccc2cc1C(=O)Nc1ccccn1`, for which the inhibition is -0.763% (inactive).
Regarding `O=C(NC(Cc1ccccc1)C(=O)N1CCCC(C(F)(F)F)C1)c1ccccc1` (configuration not stated), the inhibition was 8.65% (inactive).
`O=C(Nc1ccccc1Cl)c1ccccc1S(=O)(=O)c1ccccc1[N+](=O)[O-]`: the inhibition is 22.9% (inactive).
As for `COc1cc(C(=O)N2CCN(S(=O)(=O)c3ccc(C(C)C)cc3)CC2)ccc1OCC(=O)N1CCOCC1`, the inhibition was -4.48% (inactive).
`Nc1ccccc1SC(C[N+](=O)[O-])c1ccccc1` (configuration not stated): the inhibition is 108% (active).
The result for `COc1cccc(C=CC(=O)C=CC=Cc2ccccc2)c1` reads -4.82% (inactive).
The result for `COc1ccc(CCNC(=O)c2ccc(NC(=O)CC3SC(N4CCCCC4)=NC3=O)cc2)cc1OC` (configuration not stated) reads 9.04% (inactive); that for `O=C1CC(C(=O)O)NC(=S)N1` (configuration not stated), -12.1% (inactive).
For `O=C1c2ccccc2C(=O)C1C(=O)C1CC1`, the inhibition is 0.0105% (inactive).
Turning to `Oc1c(C(c2ccccn2)N2CCOCC2)ccc2cccnc12` (configuration not stated), the inhibition is 51.7% (active).
Turning to `C=CCNC(=O)C12CC3CC(C1)CC(C(=O)NCC=C)(C3)C2`, the inhibition was -14.4% (inactive).
In the case of `O=C(Nc1ccccc1Cl)O/N=C(/c1ccccc1)c1ccccn1`, the inhibition is -0.825% (inactive).
As for `Cc1cn(C2CC(O)C(CO)O2)c(=O)n(CCCc2ccccc2)c1=O` (configuration not stated), the figure is 5.62% (inactive); as for `CCCCN(C(=O)c1cccc(N2C(=O)c3ccccc3C2=O)c1)c1c(N)n(CCCC)c(=O)[nH]c1=O`, 6% (inactive).
The result for `Cc1ccc(S(=O)(=O)N2CCC(C(=O)N3CCCCCCC3)CC2)cc1` reads 1.29% (inactive).
For `Cc1ccc(C(=O)CSc2ccccc2C(=O)O)cc1`, the inhibition is -2.24% (inactive).
As to `C[N+]1(CC(O)COc2ccccc2)CCN(C(=O)c2ccc([N+](=O)[O-])cc2)CC1` (configuration not stated), the inhibition was 52.5% (active).
In the case of `Cc1ccc(C(=O)O)c(NC=O)c1OCc1ccccc1`, the inhibition was 2.64% (inactive).
As for `CC(C)(C)OC(=O)N1CCC(C(=O)Nc2cccc(C(=O)NCCc3ccccc3)c2)CC1`, the figure is 15.4% (inactive); as for `CC1(C)CC(CCC(=O)Nc2ccccc2Cl)C(=O)O1` (configuration not stated), -18.6% (inactive).
The result for `Cc1ccc(C(=O)CNc2ccc(F)cc2)cc1` reads -2.53% (inactive).
As for `Cc1c(CCO)sc[n+]1CC(=O)OC12CC3CC(CC(C3)C1)C2`, the figure is 2.54% (inactive); as for `Oc1c(Cl)cc(Cl)c(Cl)c1Cc1c(O)c(Cl)cc(Cl)c1Cl`, 70.6% (active).
Consider `CC(C)c1cc(CN2CCOCC2)cc(C(C)C)c1O`, for which the inhibition is -6.21% (inactive).
The result for `CCOC(=O)c1ccccc1NC(=O)CSc1nc2c(sc(=S)n2CC)c(=O)[nH]1` reads 12.6% (inactive); that for `COc1ccc2c(c1)c(=Cc1ccc(N(C)C)cc1)c1cc(-c3ccccc3)[n+](C)n12`, 14.8% (inactive).
Take `COc1cc(/C=C/c2ccc(/C=C/c3cc(OC)c(OC)c(OC)c3)cc2)cc(OC)c1OC`: the inhibition was 1.49% (inactive).
`COc1ccc(CC(=O)NC(C)c2ccc(Cl)c(Cl)c2)cc1S(=O)(=O)N1CCOCC1` (configuration not stated): the inhibition was -2.98% (inactive).
The result for `O=[N+]([O-])c1ccc(COc2ccccc2CN2CCOCC2)cc1` reads 9.55% (inactive).
With `COc1ccc(/C=C2/CCCc3ccccc3C2=O)cc1`, the inhibition is -1.83% (inactive).
The result for `COc1ccc(N(C(=O)c2cccnc2)S(=O)(=O)c2ccc(OC)c(OC)c2)cc1` reads -7.79% (inactive).
The result for `COC(=O)c1c(NC(=O)CSc2nncs2)sc2c1CCCCC2` reads -2.31% (inactive).
The result for `CC(=O)N(c1ccc2oc(=O)sc2c1)S(=O)(=O)c1ccc(C)cc1` reads 134% (active); that for `FC(F)(F)c1ccc(-c2cccc3c2C2CC3CCN2Cc2ccccc2)cc1` (configuration not stated), -0.156% (inactive).
Regarding `CN(C)S(=O)(=O)Oc1ccccc1C(=O)Nc1ccccc1Cl`, the inhibition was 58.3% (active).
As for `O=C(O)c1ccc(S(=O)(=O)c2ccccc2)s1`, the figure is -2.02% (inactive); as for `CC1(C)N=C(N)NC(Nc2ccc(Cl)cc2)=N1`, -1.08% (inactive); as for `Cc1nn(-c2ccc(F)cc2)c(Cl)c1/C=C(/CCC(=O)O)c1nc2ccccc2s1`, 3.42% (inactive).
The result for `O=C(O)c1ccc(Cn2cnc3c(=S)nc[nH]c32)cc1` reads 0.573% (inactive).
As for `NC(=O)c1ncn([C@@H]2O[C@H](CN=C3NS(=O)(=O)c4ccccc43)[C@@H](O)[C@H]2O)n1`, the figure is -1.34% (inactive); as for `O=C(Nc1ccccc1)Oc1cccc2cccnc12`, 1.03% (inactive); as for `O=[N+]([O-])c1ccc(NS(=O)(=O)c2ccccc2)c(Cl)c1`, -7.39% (inactive).
On to `CCC(C)C1(C2CCCC2)NC(=O)NC1=O` (configuration not stated), for which the inhibition was -0.893% (inactive).
As to `Cn1c(=O)[nH]c2c(c(C(=O)O)nn2C)c1=O`, the inhibition was 7.13% (inactive).
As for `CC(C)(C)c1nnc2sc(SCC(O)=C(C#N)c3nc4ccccc4[nH]3)nn2c1=O`, the figure is -1.69% (inactive); as for `CCc1c(Nc2ccccc2Cl)nc(N)[nH]c1=O`, 4.46% (inactive); as for `Cc1ccc(S(=O)(=O)n2oc(=O)c(C3CCCCC3)c2N)cc1`, 0.705% (inactive).
For the compound `CCC1([N+](=O)[O-])COC(c2ccc(C)cc2)OC1` (configuration not stated), the inhibition was -3.32% (inactive).
As for `CC1CCN(CC(O)COc2ccc(C(=O)c3ccccc3)cc2)CC1` (configuration not stated), the figure is 0.839% (inactive).
The result for `Cc1cccc(-n2c(SCC(N)=O)nc3c(c2=O)C2(CCCCC2)Cc2ccccc2-3)c1` reads 53.5% (active); that for `COc1ccc(Cl)cc1C=CC=NNC(=O)c1ccncc1`, -2.75% (inactive); that for `CC1C(C)N(C(=O)CCl)c2ccccc2N1C(=O)CCl` (configuration not stated), -6.55% (inactive).
The result for `COc1ccccc1N(CC(=O)Nc1c(C)n(C)n(-c2ccccc2)c1=O)S(=O)(=O)c1ccccc1` reads 33.3% (inactive); that for `O=C(O)c1ccc(NN=CC2=C(N3CCOCC3)/C(=C/c3ccccc3)CC2)cc1`, -15.5% (inactive).
For the compound `Cc1ccccc1Nc1nc(-c2cccnc2)cs1`, the inhibition was -4.39% (inactive).
For the compound `CCCCNC1(C#N)CCN(Cc2ccccc2)CC1`, the inhibition is 0.637% (inactive).
The result for `CSCCC(NC(=O)COc1ccccc1)C(=O)OCc1ccc(Cl)cc1` (configuration not stated) reads -1.24% (inactive); that for `O=C(Nc1ccc2c(c1)OCCO2)C1CCCN(c2ncccn2)C1` (configuration not stated), -8.66% (inactive); that for `OCCN1CCN(CCO)C1=S`, -2.55% (inactive).
On to `COCCN(C(=O)C(C)N1C(=O)c2ccccc2C1=O)c1c(N)n(CC(C)C)c(=O)[nH]c1=O` (configuration not stated), for which the inhibition is -5.79% (inactive).
As for `FC(F)(F)C1CCCN(c2nsc3ccccc23)C1` (configuration not stated), the inhibition was 129% (active).
In the case of `O=C(NCCCN1CCCCCC1)C1CC(=O)N(C2CCCC2)C1` (configuration not stated), the inhibition is 32.5% (inactive).
The result for `CN(C)/C=C(/C(=O)c1ccccc1)S(=O)(=O)c1ccc(Cl)cc1` reads 0.945% (inactive); that for `COc1ccc(S(=O)(=O)NC(C)C(=O)Nc2cccc([N+](=O)[O-])c2)cc1` (configuration not stated), -0.177% (inactive); that for `O=C(NCCCN1CCN(c2ccccc2F)CC1)C1CCC(=O)N1C1CCCCC1` (configuration not stated), 58.1% (active).
As for `CCN(CC(=O)Nc1c(F)cccc1F)C(=O)Cc1cccs1`, the figure is -5.91% (inactive); as for `Cc1ccc(S(=O)(=O)c2cc3c(=O)n4cccc(C)c4nc3n(CCc3ccccc3)c2=N)cc1C`, 0.852% (inactive).
The result for `C=CCn1c(=O)n(C)c2c(=O)n(C)c(=O)n(C)c21` reads 1.91% (inactive); that for `COc1cc(/C=C/C(=O)OCC(=O)NC2CC2)cc(OC)c1OC`, 10.9% (inactive).
Regarding `CCN1CCC(O)(/C=C/c2ccc(C)cc2)C(C(=O)/C=C/c2ccc(C)cc2)C1` (configuration not stated), the inhibition is 3.59% (inactive).
As for `COc1ccc(-n2nc3c(c2NC(=O)c2ccc(N4C(=O)CCC4=O)cc2)CSC3)cc1`, the figure is 57.3% (active); as for `Cc1cc2c(cc1C)NC1(C[C@H]3CCC(=O)N4CC[C@@H](C1)[C@@H]34)C(=NC(C)(C)CC(C)(C)C)N2` (some centres not stated), -1.37% (inactive); as for `NNc1cccc(C=Cc2ccccc2)cc1=O`, 9.21% (inactive).
As for `CC(C=Cc1ccccc1)=NNS(=O)(=O)c1ccc([N+](=O)[O-])cc1`, the figure is -0.601% (inactive).
For `COc1cccc2oc(CCc3ccccc3)cc(=O)c12`, the inhibition is -16.8% (inactive).
As for `O=C(Nc1ccc2c(c1)OCCO2)C1CCCC1`, the figure is -1.87% (inactive); as for `O=C(c1ccc2c(c1)C(=O)N(Cc1ccncc1)C2=O)N1CCN(S(=O)(=O)c2ccc(OC(F)(F)F)cc2)CC1`, 5.03% (inactive).
In the case of `Cc1ccc2[nH]c(=O)c(CN(CCCN(C)C)C(=O)Nc3cccc(Cl)c3)cc2c1`, the inhibition was 6.58% (inactive).
With `O=C(O)c1ccc([N+](=O)[O-])cc1Sc1ccsc1`, the inhibition is -13.5% (inactive).
Take `CC(C)c1ccc(C=NNc2ccc([N+](=O)[O-])cn2)cc1`: the inhibition was 4.1% (inactive).
As for `CC(C)=CCc1ccc(O)c(=O)cc1C(C)C`, the figure is 6.99% (inactive).
The result for `CNc1nc(=O)n(C2CCCO2)cc1C` (configuration not stated) reads 12.5% (inactive); that for `O=C(Nc1ccc(S(=O)(=O)N2CCOCC2)cc1)C1CCN(S(=O)(=O)c2ccc(Cl)cc2)CC1`, 1.41% (inactive); that for `COc1ccc(CNC(=O)COC(=O)C2=Cc3ccccc3OC2)cc1`, 7.22% (inactive).
As to `O=[N+]([O-])c1ccc(C=NN=Cc2ccc([N+](=O)[O-])cc2)cc1`, the inhibition was -12.3% (inactive).
The result for `CCCCC(=O)NC(c1ccc(OC)c(OC)c1)c1ccc2cccnc2c1O` (configuration not stated) reads -3.23% (inactive); that for `CC1=NN(/C(=N\c2nnc(C)s2)Nc2ccccc2)[C@H](c2ccc(C)cc2)S1`, -10.9% (inactive).
As for `CC(C(=O)Nc1ccc(O)c(C(=O)O)c1)N1C(=O)/C(=C/c2cccs2)SC1=S` (configuration not stated), the figure is 81.1% (active).

By inhibition is commonly meant the change of the read-out against control, counted positive when it falls.
